Results reported in PubChem BioAssay AID1159580 (chemical genetic matrix, 2015).
“And” between values parts separate entries of the source, which are not always exact repeats. Equal values may be shown once. Out of some 5,500 compounds screened, about 2,000 (36%) were called active. Inconclusive results (about 18%) are left out. No stated cut-off is given here; in the data, active means normalized growth mostly below about 0.91 (no sharp cut-off); inconclusive means no clear call, values can overlap the other calls; inactive means mostly above about 0.92. The list shows a part of the results.

Assay: chemical genetic growth profiling, strain panel (AID 1159580);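 further: tested at 20 µM; growth read once vehicle control cultures reached saturation at 30 °C; 1 = growth at the plate median or of vehicle wells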
Conditions: S. cerevisiae deletion strains, growth OD

Measured: normalized growth

CN(C)N=Nc1nc[nH]c1C(N)=O
inactive: locus YAL013W, strain DEP1, stronger effect = lower value 1.01 | locus YAL021C, strain ccr4, stronger effect = lower value 0.968 | locus YAL026C, strain drs2, stronger effect = lower value 1 | locus YAL030W, strain snc1, stronger effect = lower value 0.976 | locus YBL061C, strain skt5, stronger effect = lower value 0.976 | locus YBR009C, strain hhf1, stronger effect = lower value 1.02 | locus YBR021W, strain FUR4, stronger effect = lower value 1.02 | locus YBR023C, strain chs3, stronger effect = lower value 0.982 | locus YBR171W, strain sec66, stronger effect = lower value 0.969 | locus YBR229C, strain ROT2, stronger effect = lower value 1.01 | locus YBR231C, strain swc5, stronger effect = lower value 0.985 | locus YBR279W, strain paf1, stronger effect = lower value 0.966 | locus YCL011C, strain gbp2, stronger effect = lower value 0.953 | locus YCL016C, strain dcc1, stronger effect = lower value 0.957 | locus YCL029C, strain bik1, stronger effect = lower value 1 | locus YCL061C, strain MRC1, stronger effect = lower value 0.992 | locus YCL069W, strain vba3, stronger effect = lower value 0.984 | locus YCR088W, strain abp1, stronger effect = lower value 0.968 | locus YDL005C, strain med2, stronger effect = lower value 0.965 | locus YDL035C, strain GPR1, stronger effect = lower value 1.02 | locus YDL040C, strain nat1, stronger effect = lower value 0.979 | locus YDL074C, strain BRE1, stronger effect = lower value 1.01 | locus YDL101C, strain DUN1, stronger effect = lower value 1.01 | locus YDL134C, strain PPH21, stronger effect = lower value 1.02 | locus YDL185W, strain tfp1, stronger effect = lower value 0.997 | locus YDL192W, strain arf1, stronger effect = lower value 0.996 | locus YDR001C, strain nth1, stronger effect = lower value 0.975 | locus YDR069C, strain doa4, stronger effect = lower value 0.976 | locus YDR101C, strain arx1, stronger effect = lower value 1.01 | locus YDR137W, strain rgp1, stronger effect = lower value 0.975 | locus YDR150W, strain NUM1, stronger effect = lower value 1.01 | locus YDR159W, strain sac3, stronger effect = lower value 1.02 | locus YDR162C, strain NBP2, stronger effect = lower value 1.03 | locus YDR195W, strain ref2 1.01 | locus YDR297W, strain sur2, stronger effect = lower value 0.966 | locus YDR318W, strain mcm21, stronger effect = lower value 1 | locus YDR334W, strain swr1, stronger effect = lower value 0.949 | locus YDR335W, strain msn5, stronger effect = lower value 0.965 | locus YDR388W, stronger effect = lower value 0.992 | locus YDR392W, strain spt3, stronger effect = lower value 0.918 | locus YDR502C, strain sam2, stronger effect = lower value 1.01 | locus YEL003W, strain gim4, stronger effect = lower value 0.977 | locus YEL037C, strain rad23, stronger effect = lower value 0.985 | locus YEL061C, strain CIN8 (second series), stronger effect = lower value 0.98 | locus YEL061C, strain CIN8, stronger effect = lower value 1.01 | locus YER015W, strain faa2, stronger effect = lower value 0.981 | locus YER016W, strain bim1, stronger effect = lower value 0.98 | locus YER110C, stronger effect = lower value 0.995 | locus YER111C, strain swi4, stronger effect = lower value 0.987 | locus YER155C, strain BEM2 (second series), stronger effect = lower value 0.998 | locus YER155C, strain BEM2, stronger effect = lower value 1 | locus YER167W, strain BCK2, stronger effect = lower value 1.02 | locus YFR010W, strain ubp6, stronger effect = lower value 0.987 | locus YGL078C, strain dbp3, stronger effect = lower value 0.999 | locus YGL086W, strain mad1, stronger effect = lower value 1.01 | locus YGL167C, strain pmr1, stronger effect = lower value 0.981 | locus YGL173C, strain kem1, stronger effect = lower value 0.961 | locus YGL227W, strain vid30, stronger effect = lower value 0.979 | locus YGL240W, strain doc1, stronger effect = lower value 0.951 | locus YGL248W, strain PDE1, stronger effect = lower value 1.01 | locus YGL253W, strain hxk2, stronger effect = lower value 0.953 | locus YGR078C, strain PAC10, stronger effect = lower value 1 | locus YGR135W, strain pre9, stronger effect = lower value 1 | locus YGR252W, strain gcn5, stronger effect = lower value 1.05 | locus YHR013C, strain ard1, stronger effect = lower value 0.965 | locus YHR027C, strain rpn1, stronger effect = lower value 0.967 | locus YHR030C, strain SLT2, stronger effect = lower value 1.01 | locus YHR079C, strain IRE1 (second series), stronger effect = lower value 1 | locus YHR079C, strain IRE1, stronger effect = lower value 1.02 | locus YHR094C, strain hxt1, stronger effect = lower value 0.999 | locus YHR129C, strain ARP1, stronger effect = lower value 1.01 | locus YHR142W, strain chs7, stronger effect = lower value 0.926 | locus YHR200W, strain rpn10, stronger effect = lower value 1.01 | locus YIL066C, strain RNR3, stronger effect = lower value 1.01 | locus YIL073C, strain SPO22, stronger effect = lower value 1.02 | locus YIL125W, strain kgd1, stronger effect = lower value 0.995 | locus YIR030C, strain dcg1, stronger effect = lower value 1.01 | locus YJL092W, strain hpr5, stronger effect = lower value 0.984 | locus YJL095W, strain BCK1 (second series), stronger effect = lower value 0.966 | locus YJL095W, strain BCK1, stronger effect = lower value 1.01 and 1.03 | locus YJL115W, strain asf1, stronger effect = lower value 0.968 | locus YJL129C, strain trk1, stronger effect = lower value 0.958 | locus YJL134W, strain LCB3, stronger effect = lower value 1 | locus YJL154C, strain vps35, stronger effect = lower value 0.954 | locus YJL164C, strain tpk1, stronger effect = lower value 0.989 | locus YJL166W, strain qcr8, stronger effect = lower value 0.936 | locus YJL168C, strain set2, stronger effect = lower value 1.01 | locus YJL187C, strain SWE1 (second series), stronger effect = lower value 1.02 | locus YJL187C, strain SWE1, stronger effect = lower value 0.993 | locus YJR043C, strain POL32, stronger effect = lower value 1.03 | locus YJR066W, strain TOR1, stronger effect = lower value 1 | locus YJR075W, strain HOC1, stronger effect = lower value 1.01 | locus YKL009W, strain mrt4, stronger effect = lower value 1 | locus YKL068W, stronger effect = lower value 0.997 | locus YKL085W, strain MDH1 (second series), stronger effect = lower value 0.999 | locus YKL085W, strain MDH1, stronger effect = lower value 0.999 | locus YKL160W, strain elf1, stronger effect = lower value 0.931 | locus YKR001C, strain vps1, stronger effect = lower value 1 | locus YKR026C, strain gcn3, stronger effect = lower value 0.975 | locus YKR091W, strain srl3, stronger effect = lower value 0.97 | locus YLL001W, strain dnm1, stronger effect = lower value 0.916 | locus YLL026W, stronger effect = lower value 0.987 | locus YLL041C, strain sdh2, stronger effect = lower value 0.987 | locus YLR027C, strain aat2, stronger effect = lower value 0.991 | locus YLR039C, strain RIC1, stronger effect = lower value 1.04 | locus YLR058C, strain SHM2, stronger effect = lower value 1.02 | locus YLR102C, strain apc9, stronger effect = lower value 0.999 | locus YLR113W, strain HOG1, stronger effect = lower value 1.06 | locus YLR221C, strain rsa3, stronger effect = lower value 0.956 | locus YLR258W, strain gsy2, stronger effect = lower value 0.979 | locus YLR262C, strain YPT6 (second series), stronger effect = lower value 0.97 | locus YLR262C, strain YPT6, stronger effect = lower value 1.02 | locus YLR268W, strain sec22, stronger effect = lower value 1.01 | locus YLR320W, strain mms22, stronger effect = lower value 0.941 | locus YLR330W, strain CHS5, stronger effect = lower value 1.01 | locus YLR342W, strain FKS1 (second series), stronger effect = lower value 1.01 | locus YLR342W, strain FKS1, stronger effect = lower value 0.974 | locus YLR357W, strain rsc2, stronger effect = lower value 0.965 | locus YLR370C, strain arc18, stronger effect = lower value 0.973 | locus YLR371W, strain rom2, stronger effect = lower value 1 | locus YLR384C, strain iki3, stronger effect = lower value 0.985 | locus YLR418C, strain cdc73, stronger effect = lower value 1.03 | locus YML016C, strain PPZ1, stronger effect = lower value 1.01 | locus YML032C, strain rad52, stronger effect = lower value 0.993 | locus YML120C, strain ndi1, stronger effect = lower value 0.925 | locus YML124C, strain tub3, stronger effect = lower value 1 | locus YMR058W, strain fet3, stronger effect = lower value 0.979 | locus YMR078C, strain ctf18, stronger effect = lower value 0.999 | locus YMR125W, strain sto1, stronger effect = lower value 0.935 | locus YMR129W, stronger effect = lower value 0.992 | locus YMR205C, strain PFK2, stronger effect = lower value 0.927 | locus YMR223W, strain ubp8, stronger effect = lower value 0.988 | locus YMR231W, strain pep5, stronger effect = lower value 0.993 | locus YMR263W, strain SAP30, stronger effect = lower value 1.02 | locus YMR307W, strain GAS1, stronger effect = lower value 1.07 | locus YNL067W, strain RPL9B, stronger effect = lower value 1.01 | locus YNL071W, strain lat1, stronger effect = lower value 0.986 | locus YNL153C, strain GIM3, stronger effect = lower value 1 | locus YNL183C, strain NPR1, stronger effect = lower value 0.986 | locus YNL209W, strain ssb2, stronger effect = lower value 0.976 | locus YNL233W, strain BNI4, stronger effect = lower value 1 | locus YNL248C, strain rpa49, stronger effect = lower value 0.968 | locus YNL250W, strain rad50, stronger effect = lower value 0.979 | locus YNL271C, strain bni1, stronger effect = lower value 0.995 | locus YNL298W, strain CLA4, stronger effect = lower value 0.999 | locus YNL307C, strain MCK1, stronger effect = lower value 0.996 | locus YNL322C, strain KRE1 (second series), stronger effect = lower value 0.974 | locus YNL322C, strain KRE1, stronger effect = lower value 1.01 | locus YNR049C, strain mso1, stronger effect = lower value 0.967 | locus YNR052C, strain pop2, stronger effect = lower value 1 | locus YOL006C, strain TOP1, stronger effect = lower value 1.06 | locus YOL012C, strain htz1 0.752 | locus YOL147C, strain pex11, stronger effect = lower value 0.998 | locus YOR001W, strain rrp6, stronger effect = lower value 1.01 | locus YOR061W, strain CKA2, stronger effect = lower value 1.01 | locus YOR069W, strain VPS5, stronger effect = lower value 1 | locus YOR070C, strain gyp1, stronger effect = lower value 0.993 | locus YOR080W, strain dia2, stronger effect = lower value 0.973 | locus YOR083W, strain WHI5, stronger effect = lower value 0.936 | locus YOR106W, strain vam3, stronger effect = lower value 0.932 | locus YOR136W, strain idh2, stronger effect = lower value 1.01 | locus YOR144C, strain elg1, stronger effect = lower value 1.01 | locus YOR184W, strain ser1, stronger effect = lower value 1.01 | locus YOR231W, strain MKK1, stronger effect = lower value 1.02 | locus YOR265W, strain rbl2, stronger effect = lower value 0.977 | locus YOR270C, strain vph1, stronger effect = lower value 0.988 | locus YOR290C, strain snf2, stronger effect = lower value 0.943 | locus YOR316C, strain cot1, stronger effect = lower value 0.997 | locus YPL051W, strain arl3, stronger effect = lower value 0.973 | locus YPL055C, strain LGE1, stronger effect = lower value 1.02 | locus YPL078C, strain atp4, stronger effect = lower value 0.928 | locus YPL106C, strain sse1, stronger effect = lower value 0.942 | locus YPL240C, strain hsp82, stronger effect = lower value 1 | locus YPL241C, strain CIN2, stronger effect = lower value 1.01 | locus YPL256C, strain CLN2, stronger effect = lower value 1.04 | locus YPR119W, strain clb2, stronger effect = lower value 0.995 | locus YPR141C, strain kar3, stronger effect = lower value 0.987 | locus YPR163C, strain tif3, stronger effect = lower value 1 | locus YPR167C, strain met16, stronger effect = lower value 1 | strain wtn01, stronger effect = lower value 0.995
